Measured values published in PubChem BioAssay (NCATS).
Several values for one entry are separate records, joined by “and”; a condition that tells them apart may be missing. Equal values may be shown once. Inconclusive results are not listed. Values without a mark were called inactive. Activity calls are given as the source filed them. The call rests on the fitted dose curve; in most records, active means well fitted cell-killing curve with a large enough effect; inconclusive means small, poorly fitted or top-dose-only effect; inactive means flat fitted curve, though single readings scatter.

Test: Cell Viability - NIH 3T3 (AID 541); further: nearly all actives have a fitted effect of over 25% in size;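 on activity change, negative = cytotoxicity: plate controls were DMSO alone for no effect and tamoxifen positive control for full effect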
Conditions: NIH 3T3 cell viability, qHTS; activity change, negative = cytotoxicity: at 92.2 µM (top of the series)
From the text: NIH Chemical Genomics Center [NCGC]
NIH Molecular Libraries Screening Centers Network [MLSCN]
National Institutes of Environmental Health Sciences [NIEHS]
National Toxicology Program [NTP]
We have developed a 1536-well cell-based assay for quantitative high throughput screening (qHTS) against a number of cell lines to determine in vitro cytotoxicity of small molecules. This particular assay uses the NIH 3T3 fibroblast cell line which is established from NIH Swiss mouse embryo.
NCGC Assay Protocol Summary:
The CellTiter-Glo luminescent cell viability assay (Promega) is a homogeneous method to measure the number of viable cells in culture. The end point readout of this assay is based on quantitation of intracellular ATP, an indicator of metabolic activity, using the luciferase reaction. Luciferase catalyzes the oxidation of beetle Luciferin to oxyluciferin and light in the presence of ATP. The luminescent signal is proportional to amount of ATP present.
Using the CellTiter-Glo luminescent cell viability assay, the amount of cellular ATP was measured in the NIH 3T3 cell line with complete culture medium following compound treatment for 40 hours. The assay was performed in opaque white Kalypsys 1536-well plates. In the screen, tamoxifen and doxorubicin were used as positive controls. Library compounds were measured for their ability to cause acute toxicity in the cell line, as reflected by a decrease in intracellular ATP levels, in a concentration-dependent manner. […] AC50 values were determined from concentration-response data modeled with the standard Hill equation.
qHTS protocol for CellTiter Glo NIH 3T3 cellular assay
[Step] [Parameter] [Value] [Description]
1. Reagent; 5 uL; 1000 NIH 3T3 cells/well
2. Time; 5 hr; 37 °C incubation
4. Controls; 23 nL; Tamoxifen 0.34 uM to 100 uM & Doxorubicin 0.02 nM to 100 uM
5. Time; 40 hr; 37 °C incubation
6. Reagent; 5 uL; CellTiter Glo reagent
7. Time; 20 min; Room Temperature
8. Detection; Luminescence; Viewlux plate reader
Keywords: cell viability, cytotoxicity, NIH 3T3 cell line, luminescence, NTPHTS, NTPHTS_NCGC, NIEHS, EPA, DSSTox, MLSMR, MLSCN, NIH Roadmap, qHTS, NCGC
Potency means the concentration at half of the fitted maximal effect.

Structure (SMILES) | Potency | activity change, negative = cytotoxicity
O=C(O)c1ccc(O)cc1O | inactive | 
C=CCOC(=O)c1ccccc1C(=O)OCC=C |  | -13.2%
CCCCCCCCCCCCCCC1CO1 (stereo not given) |  | -7.81%
COc1ccc(/C=C/c2cc(OC)cc(=O)o2)cc1 |  | -15.1%
Nc1ccc(S(=O)(=O)O)cc1 |  | -5.84%
Cc1ccc(N)c([N+](=O)[O-])c1 |  | -18.7%
O=[N+]([O-])c1cccc(Cl)c1Cl |  | -11.6%
NC1=NC(S)C2N=CN=C2N1 (stereo not given) | 158 nM (active) | 
COC(=O)CCCCC(=O)OC |  | 1.59%
O=C(/C=C/c1ccc(O)c(O)c1)O[C@@H](C(=O)O)[C@@H](OC(=O)/C=C/c1ccc(O)c(O)c1)C(=O)O |  | -29.2%
CCCCOCCO | inactive | 
C=CC(=C)CCC=C(C)C |  | 8.1%
C=CC(=O)OCCOCCOCCOCCOC(=O)C=C | 2.51 µM (active) and 3.98 µM (active) | 
O=C(O)CC(C(=O)O)C(CC(=O)O)C(=O)O (stereo not given) |  | -25.3%
C=Cc1ccccc1Cl |  | -6.35%
Cc1c(N=C=O)cccc1N=C=O |  | 0.802%
c1ccccc1 | inactive | 
c1ccc2scnc2c1 |  | -19.6%
Cc1ccccc1C | inactive | 
CCO[Si](CCCN)(OCC)OCC |  | -20.1%

Structure (SMILES) | Potency | activity change, negative = cytotoxicity
CCCN(CCC)C(=O)SCC |  | 0.313%
C/C=C\c1ccc(OC)cc1 |  | -1.96%
O=C(O)c1ccccc1 |  | -6.26%
O=S(=O)(O)c1ccccc1 |  | 0.659%
c1ccc2c(c1)c1cccc3ccc4cccc2c4c31 |  | 7.67%
CC1(C)CC(N=C=O)CC(C)(CN=C=O)C1 (stereo not given) |  | 10.4%
O=NO | inactive | 
COCC(=O)O |  | -6.91%
CCC(O)OC(O)CC (stereo not given) | inactive | 
COc1ccc2nc(N)sc2c1 |  | -10.3%
S=C1NC=NC2N=CNC12 (stereo not given) | 3980 nM (active) | 
OCCNCCO |  | 3.33%
COC(=O)c1ccc(C=O)cc1 |  | -110% (active)
ClCCCl |  | 6.76%
O[C@@H]([C@H](O)[C@@H](O)CBr)[C@@H](O)CBr |  | -5.51%
C=CCc1ccc(OC)c(OC)c1 |  | -17.6%
Nc1ccc(Cl)cc1Cl |  | -0.532%
CCCCCCCCO |  | -23.5%
C[C@H](CCC(=O)O)[C@H]1CC[C@H]2[C@@H]3CC[C@@H]4C[C@H](O)CC[C@]4(C)[C@H]3CC[C@]12C |  | -1.1%
COc1c2ccoc2cc2oc(=O)ccc12 |  | -11.2%
